# Shown is part of a subset that was picked to be rich in hits.
# ST2 IL33 inh = inhibitors of human ST2 (IL1RL1) binding to IL-33, primary screen, biochemical, AlphaLISA; Interleukin-1 receptor-like 1 (Homo sapiens), Q01638; AlphaLISA ST2-Fc/biotin-IL-33 interaction, 1 h; inhibition, % for hits at 17 µM; actives 2.3% (n = 78,000); AID 1259354, 2018; in the data active = inhibition above about 30%
# Target sequence (Q01638 whole entry, looked up): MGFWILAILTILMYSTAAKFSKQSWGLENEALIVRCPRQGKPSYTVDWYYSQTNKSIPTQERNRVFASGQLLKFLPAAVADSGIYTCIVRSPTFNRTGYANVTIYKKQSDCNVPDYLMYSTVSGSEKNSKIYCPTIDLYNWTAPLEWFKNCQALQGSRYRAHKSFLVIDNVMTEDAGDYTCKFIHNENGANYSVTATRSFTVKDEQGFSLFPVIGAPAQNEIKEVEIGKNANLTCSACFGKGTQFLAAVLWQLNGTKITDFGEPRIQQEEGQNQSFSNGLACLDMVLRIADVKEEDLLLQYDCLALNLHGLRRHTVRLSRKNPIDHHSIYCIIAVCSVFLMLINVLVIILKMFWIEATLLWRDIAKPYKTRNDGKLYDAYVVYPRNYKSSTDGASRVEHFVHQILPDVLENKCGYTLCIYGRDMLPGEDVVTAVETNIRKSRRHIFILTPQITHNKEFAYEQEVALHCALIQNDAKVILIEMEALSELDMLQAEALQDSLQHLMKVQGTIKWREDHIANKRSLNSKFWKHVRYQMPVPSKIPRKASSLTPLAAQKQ
# Numbers stand for hits; 0 = inactive.
SMILES,ST2 IL33 inh
O=c1[nH]c(CN2CCOCC2)nc2c1C1(CCCC1)Cc1ccccc1-2,0
N#C/C(=C\c1cc2c(cc1Br)OCO2)c1nc2ccccc2[nH]1,0
Cc1ccc(C2(O)CCN(c3nc4ccccc4s3)CC2)nc1,0
COc1ccc(C2CC(=O)C=C(Nc3ccccc3)C2)cc1 (configuration not stated),0
CSc1ccc(-c2nc(C(N)=O)c3c(n2)n(-c2ccc(C)c(C)c2)c(=O)n3Cc2ccccc2)cc1,0
CCCCN(C)c1nc(-c2ccc([N+](=O)[O-])cc2)nc2ccccc12,39%
CCN/C(C)=C/c1nsc(Nc2ccc(Cl)c(Cl)c2)n1,0
O=C(Nc1ccc(N2CCOCC2)cc1)c1ccc(Br)cc1,0
CN1CCN(c2nc3c(c(=O)n(C)c(=O)n3C)n2Cc2ccc(Cl)c(Cl)c2)CC1,0
Cc1ccccc1C1=N/C(=C\c2ccco2)C(=O)O1,44%
CCN1CCCC1CNC(=O)CSc1cc(=O)n(C)c2ccccc12 (configuration not stated),0
CCCCn1ncc(C)c1NC(=O)c1ccsc1,31%
COc1cc(/C=C2\C(=O)N(c3ccc(Cl)c(C(=O)O)c3)N=C2C)cc(Br)c1O,75.0%
CC1CCN(c2ncnc3ccccc23)CC1,0
CCN(CC)c1ccc(NC(=O)c2cnccn2)cc1,56%
COc1cc2c(cc1OC)C(C(=O)Nc1ccc(F)cc1)C(c1ccccc1F)N(C)C2=O (configuration not stated),0
CCSc1nc2c(c(=O)n1-c1ccc(Br)cc1)SCC2,0
Cc1cccn2cc(C(=O)N3CCCC(N4CCc5ccccc5C4)C3)nc12 (configuration not stated),0
Cc1ncsc1CCC(=O)N1CCCC(N(C)C)CC1 (configuration not stated),0
CCOC=NC1=C(C#N)C(c2ccccc2)C2=C(CC(C)(C)CC2=O)O1 (configuration not stated),59%
COc1ccc2c(c1)c(C(=O)CN1CCOCC1)c(C)n2C,0
CN1C[C@@H](NS(=O)(=O)c2ccc(Cl)cc2)C[C@H]1c1nc(-c2ccccc2)no1,0
Cc1cccn2c(=O)c(C=NCc3ccco3)c(Nc3ccc(Cl)cc3)nc12,34%
c1ccc2c(c1)Nc1ccc3ccccc3c1S2,39%
Cc1ccc(-c2ccnc(-c3ccn[nH]3)n2)c(C)n1,0
SMILES,ST2 IL33 inh
Cc1cc(S(=O)(=O)Nc2ccncc2)c(C)cc1Br,0
O=C1NC(=Nc2ccccc2)SC1Cc1ccccc1 (configuration not stated),0
O=C1c2cccc3cccc(c23)C(=O)N1CCNCCO,0
COc1ccc(Nc2ccccc2C(=O)O)cc1,35.0%
Cc1ccc(C(=O)N2CCCC2)cc1[N+](=O)[O-],0
COc1ccc(OC)c(NC(=O)c2ccc([N+](=O)[O-])cc2)c1,0
CCCC(=O)N1c2ccccc2NC2=C(C(=O)CCC2)C1c1c(Cl)cccc1Cl (configuration not stated),0
CN(C)C=Nc1cc(N(C)C)nc2ccccc12,0
O=C(Nc1cccc2nccnc12)c1ccccc1,0
Cc1ccccc1C1C(C#N)=C(N)OC2=C1C(=O)CC(C)(C)C2 (configuration not stated),0
Cc1cccc(C2=N/C(=C\c3cccc([N+](=O)[O-])c3)C(=O)O2)c1,0
CC1NC(=O)NC1CCCCC(=O)O (configuration not stated),46%
Cc1ccc(C2=N/C(=C\C(Br)=C\c3ccccc3)C(=O)O2)cc1[N+](=O)[O-],0
CC1=C(C(=O)OC2CCCC2)C(c2cccc(O)c2)NC(=O)N1 (configuration not stated),0
C=CCN(CC=C)C(=O)C(c1ccccc1)c1ccccc1,0
OCCNCCOc1ccc(Cl)cc1Br,0
COc1ccc(OC)c(/C=C2\N=C(c3cccs3)OC2=O)c1,0
CO[C@H]1CN(c2ncnc3sccc23)CC[C@H]1N,0
O=C(c1cccc(Cl)c1)N1CCN=C1SCc1ccccc1F,0
Cc1ccc(NC(=O)c2cc3ccccc3o2)c([N+](=O)[O-])c1,0
O=C(CSC1=NS(=O)(=O)c2ccccc21)Nc1ccc(Br)cc1F,0
Cc1nc2ccccc2c2c1C(=O)N(c1ccc3c(c1)OCO3)C2=O,51%
CCCc1nc(CN(CC)C(=O)c2cc(F)c(F)cc2Cl)no1,0
O=C(Cc1ccccc1)Nc1ccc(N2CCCC2)cc1,59%
CCCS(=O)(=O)NCc1cccnc1Oc1ccc(C)c(F)c1F,0
SMILES,ST2 IL33 inh
Cc1cccc(C(=O)Nc2ccc(C)c(OCc3cc(=O)n4cccc(C)c4n3)c2)c1,33%
COc1ccccc1S(=O)(=O)CC(SC#N)c1ccccc1 (configuration not stated),0
Cn1c(=O)c2c(nc(NCc3ccco3)n2Cc2c(F)cccc2Cl)n(C)c1=O,0
CCCOc1ccc(-c2nc3s/c(=C\c4ccc(OC)c(OC)c4)c(=O)n3n2)cc1,0
CC(NCc1cn(C)nc1-c1ccc(Oc2ccccc2)cc1)c1ccccc1 (configuration not stated),0
CC(C)c1cc(NC2CC(=O)N(CC(C)(C)C)C2)nc(C(F)(F)F)n1 (configuration not stated),31.0%
CCOc1ccc(NC(=O)Cc2ccc(OC)cc2)cc1,0
O=C(CS(=O)(=O)c1cccc2nsnc12)Nc1ccccc1Br,0
Cc1ccc(/C=C(\C#N)c2nc3ccc(C)cc3[nH]2)cc1,32%
Cc1cc(CN2CCCC(C(=O)Nc3ccccc3Oc3cccnc3)C2)oc1C (configuration not stated),0
Oc1oc(-c2ccc(Cl)cc2)nc1C=Nc1ccccc1Cl,0
Cc1cc(C)c2c(N)c(C(=O)Nc3ccc(Br)cc3)sc2n1,0
Cc1cc(N2CCN(C)CC2)nc2ccc(NC(=O)c3ccco3)cc12,0
COc1ccc(/C=C2\C(=O)N(c3ccccc3)N=C2C)cc1[N+](=O)[O-],0
Cc1cccc(C2=N/C(=C\c3ccc(N(C)C)cc3)C(=O)O2)c1,39.0%
CCOC(=O)c1nn(CCc2scnc2C)c2c1CN(C(=O)c1scc3c1CCCC3)CC2,0
COc1ccc(NC(=O)COc2ccccc2)c([N+](=O)[O-])c1,0
CCc1ccccc1N1CSC2=C(C#N)C(c3ccccc3OC)CC(=O)N2C1 (configuration not stated),0
COc1ccc2nc(N=C(N)NC(=O)Nc3ccccc3)nc(C)c2c1,0
CN1CC(=O)N2CCN(Cc3ccc(Oc4ccccc4)nc3)CC2C1=O (configuration not stated),0
Nc1cccc(C(=O)Nc2ccccc2Cl)c1,0
O=C1C(=C(O)c2ccccc2)NS(=O)(=O)c2ccccc21,0
O=C(CCNC(=O)Cn1cnc2ccccc2c1=O)NCc1ccccn1,0
COc1cccc(/C=C2\SC(N3CCN(C)CC3)=NC2=O)c1OC,0
Cc1ccc(-c2noc(CCC(=O)N3CCN(C)CC3)n2)cc1,0
COc1ccc(Cl)cc1NC(=O)Cn1c(=O)n(-c2ccc(F)cc2F)c(=O)c2sccc21,0

# Compound activity (PubChem)
